Experimental data reported in PubChem BioAssay AID1240 (Sanford-Burnham Center for Chemical Genomics, 2008).
The whole screen tested about 50,000 compounds, of which about 800 (1.6%) showed an effect of 50% or more. Many of the other results were omitted from the sample, so strong results are more common in it than they were.

target: Bcl-2-like protein 10 (Homo sapiens) (UniProt Q9HD36); test: Phenotype converters, Bcl-B/TR3 peptide binding displacement, primary biochemical FP (AID 1240); settings: GST-Bcl-B / FITC-TR3 peptide fluorescence polarization; stronger effect = higher value; compound at 3.75 mg/L;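 note: 0% = Bcl-B with tracer peptide and DMSO and 100% = tracer peptide lacking Bcl-B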
Sequence (Q9HD36 whole entry, looked up): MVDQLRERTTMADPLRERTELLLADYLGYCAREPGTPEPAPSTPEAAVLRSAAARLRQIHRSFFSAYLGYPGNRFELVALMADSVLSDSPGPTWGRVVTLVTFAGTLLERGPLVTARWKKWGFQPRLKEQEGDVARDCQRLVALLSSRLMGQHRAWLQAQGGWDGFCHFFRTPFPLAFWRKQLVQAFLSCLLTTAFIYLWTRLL

Going from `Cc1ccc(-c2[nH]n3c(=O)cc(-c4ccccc4)nc3c2C)cc1` to `Cc1ccc2nc(-c3ccc(OC(=O)c4ccccc4F)cc3)sc2c1`, the displacement rises from 15.2% to 76.4%.

Going from `CN(C)CCCNC(=O)/C=C/c1ccc(Cl)cc1` to `CCc1ccc(/C=C2/C(=O)NC(=O)N2C(C)=O)cc1`, the displacement falls from 14% to 13.8%.

Going from `COc1cc(C(=O)Nc2cccc(-c3cc4ccccc4oc3=O)c2)cc(OC)c1OC` to `Cc1cc([N+](=O)[O-])ccc1-c1ccc(C(=O)Nc2ccc3oc(-c4ccccc4)nc3c2)o1`, the displacement rises from 3.9% to 116%.

Compared with `CCOc1ccc(NC2=C(Cl)C(=O)N(c3ccc(Br)cc3)C2=O)cc1`, `Cc1ccc(N2C(=O)NC(=O)/C(=C/c3cccc(Cl)c3)C2=O)cc1` is lower in displacement: -4.8% for the first, -8.8% for the second.

Compared with `CC1CCc2c(sc(NC(=O)/C=C/c3ccccc3)c2C(N)=O)C1` (stereo not drawn), `CC1CCc2c(sc(NC(=O)/C=C/c3ccc4c(c3)OCO4)c2C(N)=O)C1` (stereo not drawn) is higher in displacement: 10.5% for the first, 144% for the second.

First: CC(=O)Nc1sc2c(c1C(N)=O)CCC(C)C2 (stereo not drawn)
Second: CC(=O)c1ccc(NC(=O)C2CC(=O)N(C3CCCCC3)C2)cc1 (stereo not drawn)
The displacement of the first is lower: 10.6% for the first, 11.1% for the second.

Going from `OCc1c(O)cnc2ccccc12` to `Cc1ccc2nc(-c3ccc(O)cc3)sc2c1`, the displacement falls from 19.4% to 12.7%.

Going from `O=c1[nH]c(-c2ccc(-c3ccc(F)cc3)o2)nc2sc3c(c12)CCCC3` to `O=C(Nc1ccc(Cl)cn1)c1ccc(-c2ccc([N+](=O)[O-])cc2)o1`, the displacement rises from -13.3% to 13.9%.

Going from `CC(/C=C1\SC(N2CCN(C3=NC(=O)/C(=C\C(C)=C\c4ccccc4)S3)CC2)=NC1=O)=C\c1ccccc1` to `O=C1c2[nH]nc(-c3ccccc3)c2C(c2ccccc2F)N1c1ccccc1` (stereo not drawn), the displacement rises from -9% to -3.9%.

First: O=C1NC(=O)/C(=C/c2cccnc2)S1
Second: CC(=O)N1C(=S)NC(=O)/C1=C\c1cccnc1
The displacement of the first is lower: 12% for the first, 93.4% for the second.

Compared with `N#Cc1c(-c2ccc(Br)cc2)cc(-c2ccco2)c(C#N)c1N`, `N#Cc1c(-c2ccc(Br)cc2)cc(-c2ccc3c(c2)OCO3)c(C#N)c1N` is lower in displacement: 76.9% for the first, 4.5% for the second.

First: Cc1ccc(-c2cc(-c3ccncc3)c(C#N)c(N)c2C#N)cc1
Second: Cc1ccc2nc(-c3ccc(NC(=O)c4ccccc4-c4ccccc4C(=O)O)cc3)sc2c1
The displacement of the first is higher: 21.2% for the first, 7.9% for the second.

Going from `CCOC(=O)C(=CNCCC(=O)O)C(=O)OCC` to `CC(C)CC(NC(=O)c1ccco1)C(=O)O` (stereo not drawn), the displacement falls from 14.6% to 9.5%.

Going from `COc1ccc(CCN2C(=O)C3C4c5ccccc5C(C)(c5ccccc54)C3C2=O)cc1OC` (stereo not drawn) to `COc1cc(/C=c2/sc3nc4ccccc4n3c2=O)ccc1OCc1nn[nH]n1`, the displacement rises from -1.3% to 5.2%.

Compared with `Cc1ccc(N2C(=O)NC(=O)/C(=C\c3ccc(C)s3)C2=O)cc1`, `Cc1ccc(C=C2C(=O)NC(=O)N(c3cccc(Cl)c3)C2=O)s1` is higher in displacement: 13.4% for the first, 87.1% for the second.

Compared with `CC(C)CNC(=O)C(=O)Nc1ccc(Oc2ccccc2)cc1`, `O=C(Nc1ccc2nc(SCCOc3ccccc3)sc2c1)c1ccccc1Cl` is lower in displacement: 5.2% for the first, -3.4% for the second.

Compared with `C=C(C)CSc1nc2sc3c(c2c(=O)n1CC(=C)C)CC(C)(C)OC3`, `C=CCn1c(SCCC)nc2sc3c(c2c1=O)CCc1ccccc1-3` is higher in displacement: -10.4% for the first, 0.4% for the second.

Compared with `CC(C)(C)c1ccc(/C=C2\NC(=S)NC2=O)cc1`, `CCOc1ccc(/C=C2/NC(=S)NC2=O)cc1` is higher in displacement: -20.2% for the first, 10.8% for the second.

Compared with `COc1ccc(/C=C/C=C2\NC(=S)NC2=O)cc1`, `COc1ccc(CCC(=O)Nc2cc(Cl)cc(Cl)c2)cc1` is lower in displacement: 128% for the first, 0.3% for the second.

First: CC(C)(C)CC(C)(C)NC(=O)c1ccc2nccnc2c1
Second: COc1ccc(C(=O)NNC(=O)c2cccc(C)c2O)cc1OC
The displacement of the first is higher: 14.3% for the first, -1.1% for the second.

First: Cc1ccccc1-n1c(C)cc(/C=N/NC(=O)CN2CCOCC2)c1C
Second: COc1cccc(CN2CCN(C(=O)c3cccc(Cl)c3)CC2)c1
The displacement of the first is lower: -22.2% for the first, 3.6% for the second.

First: Cc1cc([N+](=O)[O-])ccc1-c1ccc(C(=O)Nc2ccc(Cl)cn2)o1
Second: Cc1cc([N+](=O)[O-])ccc1-c1ccc(C(=O)Nc2ccc(Cl)cc2)o1
The displacement of the first is higher: 50.1% for the first, 45.8% for the second.

Compared with `O=C(Nc1ccc2oc(-c3ccccc3)nc2c1)c1ccc(-c2ccc([N+](=O)[O-])cc2)o1`, `Cc1cc([N+](=O)[O-])ccc1-c1ccc(C(=O)Nc2ccc(-c3nc4ccccc4o3)c(O)c2)o1` is lower in displacement: 22.1% for the first, 10.8% for the second.

Going from `CCc1ccccc1NC(=O)C(F)(Cl)C(F)(F)F` (stereo not drawn) to `CCOC(=O)C1=C(C)N=c2s/c(=C\c3ccccc3OC)c(=O)n2C1c1ccc(C)cc1` (stereo not drawn), the displacement rises from -3.1% to -2.8%.

First: CC(=O)N(Cc1ccc2c(c1)OCO2)C1CC(=O)N(c2cccc(Cl)c2)C1=O (stereo not drawn)
Second: CC(=O)N(Cc1ccc2c(c1)OCO2)C1CC(=O)N(c2ccc(Br)cc2)C1=O (stereo not drawn)
The displacement of the first is lower: 16% for the first, 72.3% for the second.

Going from `O=C1CC(N(Cc2ccc3c(c2)OCO3)C(=O)c2ccc(Cl)cc2)C(=O)N1c1ccc(F)cc1` (stereo not drawn) to `CCOC(=O)C1=C(C)N=c2s/c(=C\c3ccc(OC)cc3)c(=O)n2C1c1ccc(Cl)cc1` (stereo not drawn), the displacement rises from -2.2% to 18.8%.

Compared with `CC1(C)CC(=O)C2=C(C1)Nc1ccccc1NC2c1cccc(Br)c1` (stereo not drawn), `CCOC(=O)C1=C(C)N=c2s/c(=C\c3cccc(OC)c3O)c(=O)n2C1c1ccccc1` (stereo not drawn) is lower in displacement: 2.4% for the first, -0.2% for the second.

First: CCOC(=O)C1=C(C)N=c2s/c(=C\c3ccc(OC)c(OC)c3OC)c(=O)n2C1c1ccccc1 (stereo not drawn)
Second: CCOC(=O)C1=C(C)N=c2s/c(=C\c3ccc(OC)c(OC)c3OC)c(=O)n2C1c1ccc(Cl)cc1 (stereo not drawn)
The displacement of the first is higher: 210% for the first, 152% for the second.

First: CCOC(=O)C1=C(C)N=c2s/c(=C\c3ccc(OC)c(O)c3)c(=O)n2C1c1ccc(Cl)cc1 (stereo not drawn)
Second: CCOC(=O)C1=C(N)OC2=C(C(=O)CCC2)C1c1ccc(Cl)cc1Cl (stereo not drawn)
The displacement of the first is lower: -5.3% for the first, -2.9% for the second.
